About 2,000 (36%) of roughly 5,500 compounds were called active. Another 18% or so got no clear call; they are omitted. No stated cut-off is given here; in the data, active means normalized growth mostly below about 0.91 (no sharp cut-off); inconclusive means no clear call, values can overlap the other calls; inactive means mostly above about 0.92. The list shows a part of the results.
Assay: chemical genetic growth profiling, strain panel (AID 1159580);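 further: tested at 20 µM; growth read once vehicle control cultures reached saturation at 30 °C; 1 = growth at the plate median or of vehicle wells; lower values mean less growth of the strain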
Details: S. cerevisiae deletion strains, growth OD
[1] = locus YAL013W, strain DEP1, hits give low values
[2] = locus YBR229C, strain ROT2, hits give low values
[3] = locus YDL101C, strain DUN1, hits give low values
[4] = locus YDR150W, strain NUM1, hits give low values
[5] = locus YEL061C, strain CIN8, hits give low values
[6] = locus YGR078C, strain PAC10, hits give low values
[7] = locus YHR030C, strain SLT2, hits give low values
[8] = locus YHR087W, strain rtc3, hits give low values
[9] = locus YJR043C, strain POL32, hits give low values
[10] = locus YJR075W, strain HOC1, hits give low values
[11] = locus YLR039C, strain RIC1, hits give low values
[12] = locus YLR058C, strain SHM2 (second series), hits give low values
[13] = locus YLR085C, strain ARP6, hits give low values
[14] = locus YLR262C, strain YPT6, hits give low values
[15] = locus YML094W, strain GIM5, hits give low values
[16] = locus YMR219W, strain ESC1, hits give low values
[17] = locus YMR263W, strain SAP30, hits give low values
[18] = locus YNL128W, strain TEP1, hits give low values
[19] = locus YNL153C, strain GIM3, hits give low values
[20] = locus YNL298W, strain CLA4 (second series), hits give low values
[21] = locus YNL322C, strain KRE1, hits give low values
[22] = locus YNR030W, strain Alg12, hits give low values
[23] = locus YPL055C, strain LGE1, hits give low values
[24] = locus YPL241C, strain CIN2, hits give low values
[25] = locus YPR135W, strain CTF4, hits give low values

Measured: normalized growth

CCCCC#Cc1ccc(C(=O)NNC(=O)Nc2cc(Cl)cc(Cl)c2)o1
inactive: [1] 1.03 | [2] 1.01 | locus YCL061C, strain MRC1, hits give low values 0.981 | [3] 1.02 | [4] 0.963 | [5] 0.963 | [6] 1 | [7] 1.01 | [8] 1.01 | [9] 0.998 | [10] 0.973 | [11] 1.03 | [12] 1.01 | [13] 1.07 | [14] 1.05 | [15] 1 | [16] 1.01 | [17] 1.07 | locus YMR307W, strain GAS1, hits give low values 1 | [18] 0.995 | [19] 0.995 | [20] 1.03 | [21] 1.03 | [22] 0.995 | [23] 1.03 | [24] 1.02 | [25] 0.931

O=C(Nc1ccc(F)cc1)c1cc(Br)ccc1O
inactive: locus YAR019C, strain CDC15, hits give low values 0.91 | locus YBL105C, strain PKC1, hits give low values 0.907 | locus YBR135W, strain CKS1, hits give low values 0.901 | locus YBR136W, strain MEC1, hits give low values 0.913 | locus YBR160W, strain CDC28, hits give low values 0.899 | locus YDL028C, strain MPS1, hits give low values 0.909 | [3] 0.952 | locus YDL108W, strain KIN28, hits give low values 0.897 | locus YDL132W, strain cdc53, hits give low values 0.94 | locus YDL214C, strain PRR2, hits give low values 0.867 | locus YDR226W, strain ADK1, hits give low values 0.941 | locus YDR477W, strain SNF1, hits give low values 0.882 | locus YER123W, strain YCK3, hits give low values 0.806 | locus YER133W, strain GLC7, hits give low values 0.908 | locus YFL029C, strain CAK1, hits give low values 0.894 | locus YFR003C, strain YPI1, hits give low values 0.907 | locus YFR019W, strain FAB1, hits give low values 0.901 | locus YGR040W, strain KSS1, hits give low values 0.797 | locus YGR052W, strain FMP48, hits give low values 0.901 | locus YGR092W, strain DBF2, hits give low values 0.614 | locus YHR079C, strain IRE1, hits give low values 0.827 | locus YHR082C, strain KSP1, hits give low values 0.813 | locus YHR205W, strain SCH9, hits give low values 0.615 | locus YIL147C, strain SLN1, hits give low values 0.918 | locus YJL095W, strain BCK1, hits give low values 0.791 | locus YJL128C, strain PBS2, hits give low values 0.957 | locus YJL157C, strain FAR1, hits give low values 0.83 | locus YJR016C, strain ILV3, hits give low values 0.923 | locus YJR066W, strain TOR1 (second series), hits give low values 0.904 | locus YJR066W, strain TOR1, hits give low values 0.786 | locus YKL048C, strain ELM1, hits give low values 0.891 | locus YKL067W, strain YNK1, hits give low values 0.853 | locus YKL101W, strain HSL1, hits give low values 0.817 | locus YKL193C, strain SDS22, hits give low values 0.901 | locus YKL203C, strain TOR2, hits give low values 0.873 | locus YLR133W, strain CKI1, hits give low values 0.835 | locus YLR403W, strain SFP1, hits give low values 0.834 | locus YML070W, strain DAK1, hits give low values 0.86 | locus YMR001C, strain CDC5, hits give low values 0.908 | locus YMR205C, strain PFK2 (second series), hits give low values 0.832 | locus YNL006W, strain LST8, hits give low values 0.923 | locus YNL020C, strain ARK1, hits give low values 0.797 | locus YNL161W, strain CBK1, hits give low values 0.913 | locus YNL183C, strain NPR1, hits give low values 0.758 | locus YNL207W, strain RIO2, hits give low values 0.907 | locus YNL222W, strain SSU72, hits give low values 0.902 | locus YNL307C, strain MCK1 (second series), hits give low values 0.776 | locus YOL078W, strain AVO1, hits give low values 0.898 | locus YOL136C, strain PFK27, hits give low values 0.837 | locus YOR061W, strain CKA2, hits give low values 0.773 | locus YOR119C, strain RIO1, hits give low values 0.881 | locus YOR231W, strain MKK1, hits give low values 0.845 | locus YOR329C, strain SCD5, hits give low values 0.912 | locus YPL031C, strain PHO85, hits give low values 0.865 | locus YPL153C, strain RAD53, hits give low values 0.777 | locus YPL204W, strain HRR25, hits give low values 0.862 | locus YPL209C, strain IPL1, hits give low values 0.909 | locus YPR025C, strain CCL1, hits give low values 0.907 | locus YPR106W, strain ISR1, hits give low values 0.914 | locus YPR111W, strain DBF20, hits give low values 0.893 | strain NNK1, hits give low values 0.927 | strain TSCII, hits give low values 0.902
active: locus YDL017W, strain CDC7, hits give low values 0.898 | locus YDR052C, strain DBF4, hits give low values 0.905 | locus YDR054C, strain cdc34, hits give low values 0.876 | locus YFL009W, strain cdc4, hits give low values 0.887 | locus YFR028C, strain CDC14, hits give low values 0.863 | locus YLR113W, strain HOG1, hits give low values 0.804 | locus YMR277W, strain FCP1, hits give low values 0.884 | locus YPL256C, strain CLN2, hits give low values 0.837

Clc1cc(Cl)cc(Br)c1
inactive: [1] 1.03 | [2] 1.02 | [3] 1.02 | locus YDL134C, strain PPH21, hits give low values 1.02 | [4] 1.04 | [5] 1.03 | [6] 1.01 | [7] 1.1 | [8] 1.05 | [9] 1.01 | [10] 1 | [11] 1.09 | [12] 1.02 | [13] 1.14 | [14] 1.07 | [15] 1.04 | [16] 1.02 | [17] 1.02 | [18] 1.02 | [19] 1.01 | [20] 1.08 | [21] 1.02 | [22] 1.05 | [23] 1.03 | [24] 1.04 | [25] 1.16

Source: PubChem BioAssay AID1159580 (chemical genetic matrix, 2015)
